# Bioassay records: PubChem, National Center for Advancing Translational Sciences (NCATS)
# MCF10A rerep: inducers of DNA re-replication in MCF 10A breast cells; 2.9% of 350,000 active; MCF 10A DNA re-replication, Hoechst nuclear intensity, 48 h; Potency, µM (doses to about 46.1 µM), without a hit: top-dose activity, positive = re-replication, hits mostly activators; also: potency is read from the fitted curve at half-maximal effect; % of control where 0% means no effect; nearly all actives have a fitted effect of over 50% in size
# ATXN2 expr inh: reduces ATXN2 reporter expression in HEK-293 cells; 0.72% of 360,000 active; Potency, µM (series often up to 57 µM), without a hit: at the top dose activity change, negative = inhibition, usual class: inhibitors; HEK-293 ATXN2-luciferase reporter, luminescence, 24 h; also: potency is read from the fitted curve at half-maximal effect; % is scaled to controls: 0 for no effect and ±100 for the full control effect; nearly all actives have a fitted effect of over 55% in size
#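 qHTS (up to 57 uM final) was run with 24 h compound exposure of reporter cells at 37 °C. Each well was multiplexed: SteadyGlo luminescence measured ATXN2-luciferase expression after a fluorogenic Gly-Phe-AFC viability readout (25 uM final).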
# SW480 rerep: induces DNA re-replication in SW480 colon adenocarcinoma cells | SW480 DNA re-replication, Hoechst DNA content imaging, 48 h | AID 624297 | Potency, µM (highest dose often 46.1 µM), for the others: top-dose re-replication activation, most hits filed as activators | 1.8% of 340,000 active; also: potency is read from the fitted curve at half-maximal effect; % of control where 0% means no effect; nearly all actives have a fitted effect of over 55% in size
#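 Quantitative HTS format with DMSO vehicle controls; 48 hr drug incubation at 37 C, then 40 min Hoechst staining and scanning imager measurement at 405 nm excitation.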
# S2 tox: reduces viability in counter-screen for ATXN expression inhibitors | 0.49% of 400,000 active | Potency, µM (doses to about 56.7 µM), hits mostly cytotoxic | S2 cells (HEK-293 line with an ATXN2-luciferase reporter) viability, CellTiter-Fluor protease fluorescence, 24 h; also: potency is read from the fitted curve at half-maximal effect; nearly all actives have a fitted effect of over 40% in size
# IL-1B inflam inh: blocks inflammasome-driven IL-1 beta release. THP-1 LPS/ATP IL-1B secretion, AlphaLISA, 16 h; hits give low values. 4.7% of 360,000 active. activity change, % at 57.5 µM; in the data active = activity change below about -50%; inconclusive = mostly about -30% to -49%; also: % is scaled to controls: 0 for no effect and ±100 for the full control effect
#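 THP-1 cells pretreated 1 hr with compounds (up to 57.5 uM final), then stimulated with LPS (250 ng/mL final) plus ATP (1.25 mM final); secreted IL-1B measured by AlphaLISA after 16 hr, decreased signal indicating inhibition.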
# PINK1 expr mod: modulators of PINK1 expression; PINK1 immunofluorescence, high-content cytometry, 24 h; 0.2% of 410,000 active; Potency, µM (titrated, usually from 76.6 µM), without a hit: at the highest dose activation (PINK1 increase), actives largely listed as activators; active = well fitted activation curve with a large enough effect; inconclusive = small, poorly fitted or top-dose-only effect; cell line not stated here; also: potency is read from the fitted curve at half-maximal effect; % of control where 0% means no effect; nearly all actives have a fitted effect of over 65% in size
#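 Stable cell line, 250 cells/well, 12 h attachment; compounds pinned at 5 concentrations, 24 h; CCCP control. Fixed with nuclear dye, primary antibodies 12 h at 10 degrees C, secondary plus cell stain; laser-scanning cytometer read.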
# Active calls of the source: *; i = inactive; ? = inconclusive; · = no result given; ! = not active in a repeat; [ ] = dose if it differs, or a comment. An excerpt weighted towards active compounds, which were near 7.1% of everything screened. Unless noted, calls follow the shape of the dose curve; as a rule, active = well fitted curve in the direction sought with a large enough effect; inconclusive = small, poorly fitted or top-dose-only effect, or another doubt; inactive = no such curve, though single readings can be large; an effect the other way counts as inactive or inconclusive.
SMILES,MCF10A rerep,ATXN2 expr inh,SW480 rerep,S2 tox,IL-1B inflam inh,PINK1 expr mod
Cn1c(N)c(S(=O)(=O)NCc2ccccc2Cl)c(=O)n(C)c1=O,11.9%,?,0.2%,i,-24.3,3.9%
CCOC(=O)c1sc(NC(=O)CSc2nnnn2-c2ccc(C)c(C)c2)nc1C,5.8µM*,-14.2%,1.3%,i,59.8,6.7%
CCc1nc(SCC(=O)Nc2ccccc2Cl)n[nH]1,-4.5%,-14.2%,9.2µM*,i,13.2,0.2%
COc1ccc(C2=NN(CN3C(=O)C(=O)c4ccccc43)C(c3ccc(C)cc3)C2)cc1 (centres undefined),29.3%,25.4%,-2.7%,i,-17.5,-0.6%
COc1ccc(-c2ccc(C(=O)N(C)Cc3csc(C)n3)c(N3CCC(N4CCc5ccccc5C4)CC3)n2)cc1,·,·,·,i,·,-0.2%
O=C(N/N=C/c1cccc2ccccc12)c1cc2ccccc2o1,11.6µM*,-14.7%,114.1%,i,37.2,7.2%
C=CCNC(=O)c1onc(CSc2cc(C)cc(C)c2)c1C(=O)NCC=C,?,-19.2%,8.7%,i,-103.8*,0.0%
Cc1c(O)cccc1C(=O)N[C@@H](CSc1ccccc1)[C@H](O)CN1C[C@H]2CCCC[C@H]2C[C@H]1C(=O)NC(C)(C)C,?,20µM*!,-37.9%,11.2µM*,?,?
CCOC(=O)[C@H]1[C@H]2COc3ccccc3[C@@H]2N2C(=O)CNC(=O)[C@@]12C,13.9%,1.2%,7.1%,i,0.0,-0.7%
CCN(CC(=O)NC(C)(C)C)C(=O)CCl,12.8%,9.9%,?,?,-54.9*,-1.9%
COc1cc(Cl)c(C)cc1NC(=O)Cn1cnc2sc(C)c(S(=O)(=O)N3CCCCC3)c2c1=O,·,-24.9%,·,?,·,-0.5%
Cc1cccc(C)c1NC(=O)CSc1nccn1C,·,1.5%,·,i,·,-1.1%
O=S(OCCN1CCOCC1)C(c1ccccc1)c1ccccc1 (centres undefined),-9.3%,9.4%,-2.3%,i,-11.4,0.6%
COc1cc(/C=C2\SC(=O)N(CCN)C2=O)ccc1OS(=O)(=O)c1cc(C)ccc1C,?,-10.0%,-2.4%,?,-109.3*,-2.5%
O=C(C=Cc1ccccc1Cl)c1ccccc1,?,23.7%,?,i,-11.2,-1.8%
Cc1cccc(OCCCCCn2ccnc2)c1C,10.5%,-23.3%,-1.2%,i,-5.5,1.6%
COc1ccc(OC)c(S(=O)(=O)N2CCN3CCCC3C2)c1 (centres undefined),6.2%,0.2%,?,i,-5.5,-0.2%
Cc1ccc(-n2c(C)cc(/C=N/NC(=O)Cn3c4ccccc4c(=O)c4ccccc43)c2C)cc1,14.6µM*,-21.9%,11.6µM*,·,-9.8,8.7%
COc1ccc(-c2cc(C)no2)cc1S(=O)(=O)NC1CCC(C)CC1 (centres undefined),·,·,·,·,·,-1.4%
COc1ccc(-c2csc(CCN3N=C(C)CC3=O)n2)cc1,-3.6%,-34.1%,10.7%,?,-53.0*,2.2%
COc1ccc(NC(=O)c2sc3nc(C)cc(C)c3c2N)cc1,?,28.0%,?,i,0.0,6.1%
COc1ccccc1OCC(=O)NCCCn1ccnc1,4.1%,·,32.0%,i,3.7,0.9%
COC(=O)c1oc2ccccc2c1NC(=O)c1ccccc1O,-33.8%,-20.9%,10.3µM*,i,24.0,9.5%
COc1ccc(C(CC(=O)c2ccc(O)cc2)S(=O)(=O)c2ccc(C)cc2)cc1 (centres undefined),6.6%,74.5%,-3.7%,i,-50.8*,0.7%[38.3 µM]
Cc1cnc2c3c(cc(Cl)c2c1)-c1ccccc1S(=O)(=O)N3,·,·,·,·,·,11.6%
SMILES,MCF10A rerep,ATXN2 expr inh,SW480 rerep,S2 tox,IL-1B inflam inh,PINK1 expr mod
Cc1ccc(C(=O)N(Cc2cc3cc4c(cc3nc2N2CCOCC2)CCC4)CC2CCCO2)s1 (centres undefined),·,·,·,i,·,-0.7%
COc1cc2nc(C3CCC3)nc(N3CCN(c4ccccn4)CC3)c2cc1OC,?,-14.9%,0.6%,i,-99.5*,-4.1%
O=C(Nc1ccccc1N1CCCCC1)c1ccc(-c2cccc(Cl)c2)o1,16.4µM*,-7.5%,1.3%,i,41.3,2.2%
Cc1cccc2cc(CN(Cc3cccs3)Cc3nnnn3Cc3ccccc3)c(=O)[nH]c12,17.9%,-36.6%,1.2%,?,-50.2*,·
O=C1/C(=C/c2ccc(Cl)cc2)SC(=S)N1CCC(=O)N1CCCCC1CCO (centres undefined),?,-9.7%,?,?,-26.5,5.3%
CCOC(=O)c1c(-c2ccccc2Cl)csc1NC(=O)CSc1nc(C)cc(=O)[nH]1,?,1.5%,23.1µM*,i,0.0,4.1%
COc1ccc(C2c3c(-c4ccccc4O)n[nH]c3C(=O)N2Cc2ccco2)cc1 (centres undefined),?,-0.9%,-55.9%,?,-74.8*,-0.9%
Cc1ccc(SCCC(=O)N/N=C/c2ccccc2O)cc1,2.8%,25.1µM*,?,i,144.2,1.5%
CC1CCCCN1S(=O)(=O)c1ccc(C(=O)Nc2nnc(C3CC3)o2)cc1 (centres undefined),15.8%,-37.0%,?,i,30.6,1.2%
CCc1cc(Cn2nc(-c3ccccc3)cc2C(=O)NCc2cccc(Br)c2)on1,?,-21.7%,12.7%,?,-52.5*,0.5%
COc1ccc(Cl)cc1-c1cc(C(=O)Nc2ccc(C)c(NS(C)(=O)=O)c2)[nH]n1,·,22.4µM*,·,15.8µM*,?,1.1%
COc1ccc(C(=O)CSc2nnc(NC(=O)C3CC(=O)N(c4ccccc4)C3)s2)cc1 (centres undefined),5.6%,6.8%,2.91µM*,i,10.4,11.3%
C[C@@H]1CCO[C@H]2Cn3cc(C(=O)NCc4ccc(F)cc4F)c(=O)c(O)c3C(=O)N12,·,18.8%,·,·,·,·
O=S(=O)(NNC(=S)Nc1ccc(S(=O)(=O)Nc2ncccn2)cc1)c1ccc(Br)cc1,-0.7%,-6.5%,-0.3%,i,16.4,1.0%
COc1ccc(NS(=O)(=O)c2cc(NC(=O)[C@@H](NC(=O)c3ccccc3)C(C)C)ccc2C)cc1,18.4µM*,-10.3%,?,i,14.9,5.1%
O=C(Cn1cc(C(F)(F)F)ccc1=O)N/N=C/c1ccc(F)cc1,3.1%,-11.2%,10.3%,i,-5.6,-0.1%
COc1ccc(-c2nc3sc(CCNC(=O)c4cc(Cl)ccc4OC)c(C)n3n2)cc1,·,?,·,25.1µM*,·,-0.2%
CC(C)c1nn2c(=O)cc(COC(=O)c3ccc(NC(=O)C4CCCCC4)cc3)nc2s1,·,·,·,·,·,1.0%
Cc1ccc(Cl)cc1N1CCN(c2nc3ccccc3c3nc(-c4cccnc4)nn23)CC1,·,0.6%,·,i,·,-1.2%
Cc1ccc(-c2ccc(/C=N/c3ncn[nH]3)o2)cc1Cl,4.1%,15.8µM*,3.5%,i,2.9,1.0%
CN(C(=O)C=Cc1ccccc1)c1ccccc1,9.3%,32.0%,-1.0%,i,-8.7,-0.5%
Cc1ccc(C)c(C(=O)c2ccccc2NC(=O)c2ccccn2)c1,7.31µM*,-3.5%,?,i,18.2,8.6%
